Source: PubChem BioAssay (NCI)
About 83,000 compounds went through this panel and 20% of them were active in at least one assay; those are over-represented in the sample as a whole.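 Results are percent growth after 48 hours of single-concentration exposure. 100 means growth as in untreated cells, lower positive values show inhibition; negative values down to -100 show cell death.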 Values without a mark were called inactive. Calls of active or inactive are those of the source. Rule for the calls: active = growth percent below 10; inactive = the rest.

How the values were obtained:
Test in all cases: NCI-60 one-dose screen, 48 h (100 = growth as untreated, 0 = no growth, -100 = all killed)
Details in all cases: 10 µM unless noted
SR leukemia = test system: SR leukemia
RPMI-8226 leukemia = test system: RPMI-8226 leukemia
OVCAR-8 ovarian = test system: OVCAR-8 ovarian
OVCAR-5 ovarian = test system: OVCAR-5 ovarian
OVCAR-4 ovarian = test system: OVCAR-4 ovarian
SK-OV-3 ovarian = test system: SK-OV-3 ovarian
IGROV1 ovarian = test system: IGROV1 ovarian
OVCAR-3 ovarian = test system: OVCAR-3 ovarian
HS 578T breast = test system: HS 578T breast
NCI/ADR-RES ovarian = test system: NCI/ADR-RES ovarian
T-47D breast = test system: T-47D breast
BT-549 breast = test system: BT-549 breast
MDA-MB-435 melanoma = test system: MDA-MB-435 melanoma
SW-620 colon = test system: SW-620 colon
MCF7 breast = test system: MCF7 breast
HCT-116 colon = test system: HCT-116 colon
HCC-2998 colon = test system: HCC-2998 colon
KM12 colon = test system: KM12 colon
MDA-MB-468 breast = test system: MDA-MB-468 breast

| SMILES | growth (SR leukemia) | growth (RPMI-8226 leukemia) | growth (OVCAR-8 ovarian) | growth (OVCAR-5 ovarian) | growth (OVCAR-4 ovarian) | growth (SK-OV-3 ovarian) | growth (IGROV1 ovarian) | growth (OVCAR-3 ovarian) | growth (HS 578T breast) | growth (NCI/ADR-RES ovarian) | growth (T-47D breast) | growth (BT-549 breast) | growth (MDA-MB-435 melanoma) | growth (SW-620 colon) | growth (MCF7 breast) | growth (HCT-116 colon) | growth (HCC-2998 colon) | growth (KM12 colon) | growth (MDA-MB-468 breast) |
| --- | --- | --- | --- | --- | --- | --- | --- | --- | --- | --- | --- | --- | --- | --- | --- | --- | --- | --- | --- |
| CN(C)C(=O)c1cc(-c2ccc3ncnc(N4CCc5cc(F)c(Cl)cc54)c3c2)cnc1N | -57% (active) | -34.6% (active) | -8.58% (active) | -15% (active) | -17.5% (active) | -32.8% (active) | -62.5% (active) | -58.1% (active) | -44.2% (active) | -12.5% (active) | -59.1% (active) | -82.9% (active) | -58.5% (active) | -51.8% (active) | -59.9% (active) | -97.4% (active) | -82.2% (active) | -58.3% (active) | -80.4% (active) |
| C=CCn1c(O)c(N=Nc2nc(-c3cc4ccccc4oc3=O)cs2)c2ccccc21 | 16.2% | 106% | 80.9% | 18.6% | 80.9% | 112% | 23.9% | 49.3% | 27.5% | 91.6% | 88.8% | 67.3% | 98.5% | 101% | 33.4% | 39.3% | 78.4% | 79.4% | 70.3% |
| COc1cc(/C=C/C(=O)c2ccc(S(=O)(=O)NCCNc3nc(N(C)C)nc(N4CCOCC4)n3)cc2)cc(OC)c1OC | -28.2% (active) | -14.5% (active) | -49.5% (active) | -33.1% (active) | 8.16% (active) | 60.3% | -55% (active) | -42.2% (active) | 19.9% | -39.1% (active) | 29.9% | -73.3% (active) | -56% (active) | -100% (active) | -96.4% (active) | -100% (active) | -100% (active) | -100% (active) | -100% (active) |
| COc1ccc(C2=NN(C(=O)[C@H]3[C@@H](c4ccco4)c4sc(=O)[nH]c4S[C@@H]3C)C(c3ccc4ccccc4c3)C2)cc1 (some centres not stated) | 24.8% | 8.59% (active) | 28% | 42.9% | 49.2% | 84.6% | 45.6% | 31% | 29.6% | 26.7% | 9.22% (active) | 76.2% | 41.8% | 24.9% | 13.1% | 16.1% | 27.3% | 33.9% | -14.6% (active) |
| CC1=C(C(=O)Nc2ccccc2)C(c2cccc(Cl)c2Cl)n2c(nc3ccccc32)N1 (configuration not stated) | 6.58% (active) | 37% | 66.6% | 82.8% | 49.4% | 84.3% | 54.9% | 42.2% | 66% | 46.3% | 67.4% | 71% | 26.5% | 56.5% | 24.6% | 29.6% | 25.6% | 32.9% | -32.2% (active) |
| O=C(Cn1c(-c2ccccc2)nc2ccccc21)N=Nc1c(O)[nH]c2ccc(Br)cc12 | -25.7% (active) | 21.9% | -39.2% (active) | 0.0575% (active) | -62.1% (active) | -47.9% (active) | -41.8% (active) | -22.5% (active) | -28.8% (active) | -55.7% (active) | -59.4% (active) | -53.7% (active) | -32.3% (active) | 11.9% | -18.6% (active) | 1.09% (active) | 0.134% (active) | 15% | -53.4% (active) |
| Cc1cc(C(NC(=O)C2CC3(CC(Nc4cccc5c4C(=O)N(C4CCC(=O)NC4=O)C5=O)C3)C2)c2ccc3c(c2)OC(F)(F)O3)c(O)c2ncccc12 (configuration not stated) | 10.6% | 15% | 4.53% (active) | 35.1% | 35% | -4.52% (active) | 6% (active) | 16.1% | 29.3% | 12.2% | 11.5% | 9.92% (active) | 28.5% | 25.6% | 8.12% (active) | 15.6% | 36.6% | 17.5% | -30.6% (active) |
| COc1cc(/C=C/C(=O)c2cnn(-c3cc(=O)[nH]c4ccc(Cl)cc34)c2C)cc(OC)c1OC | -11.6% (active) | -31.7% (active) | -0.426% (active) | -52.3% (active) | 17.7% | -6.03% (active) | -35.3% (active) | -61.7% (active) | 23.9% | -20.3% (active) | -31.4% (active) | -47% (active) | -9.26% (active) | -45.8% (active) | -37.6% (active) | -67.6% (active) | -93.5% (active) | -28.4% (active) | -83.1% (active) |
